Assay results taken from the supplement of paper PMC10681739.

What was measured:
ETS1 [1] = target: T1, ETS1 (UniProt P14921); test: ETS1 binding intensity (PBM fluorescence), ETS1 alone (arbitrary fluorescence units); higher = stronger binding; settings: ETS1 concentration 1 nM; RUNX1 concentration 0 nM
T1 sequence: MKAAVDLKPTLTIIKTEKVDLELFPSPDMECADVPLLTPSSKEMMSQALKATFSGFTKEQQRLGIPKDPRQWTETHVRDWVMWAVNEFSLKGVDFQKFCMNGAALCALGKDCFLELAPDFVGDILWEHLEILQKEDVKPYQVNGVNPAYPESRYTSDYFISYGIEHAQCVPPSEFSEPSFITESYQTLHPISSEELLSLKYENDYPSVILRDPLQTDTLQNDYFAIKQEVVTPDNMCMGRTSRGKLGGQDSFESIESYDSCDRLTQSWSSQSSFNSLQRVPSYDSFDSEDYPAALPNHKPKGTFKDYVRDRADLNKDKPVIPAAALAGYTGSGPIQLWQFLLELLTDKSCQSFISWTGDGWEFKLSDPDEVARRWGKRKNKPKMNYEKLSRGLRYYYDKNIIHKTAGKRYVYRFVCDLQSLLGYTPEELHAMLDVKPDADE

ETS1 [2] = target: T1, ETS1; test: ETS1 binding intensity (PBM fluorescence) in presence of RUNX1, normalised to ETS1-only experiment (arbitrary fluorescence units); higher = stronger binding; settings: ETS1 concentration 1 nM; RUNX1 concentration 25 nM

Row | Sequence | ETS1 binding intensity (ETS1 [1]) | ETS1 binding intensity (ETS1 [2])
1 | AGCTCCAGGAAGAGGGCCTGAAAACCAAACGGGGGA | 408 | 474
2 | GACTGAGATTTCCTGCCAGCAACCACATGGCTTGTC | 512 | 577
3 | CGCCGTAGGAGGAAGCCGCGGCCGCAACGCTCCTGG | 454 | 816
4 | TGTTGGCTGTCCTCCGGAAACCCGCGCCTGGGTCGC | 1820 | 1930
5 | GTCGTGTTTGGCTTCCTGTGGGCACGCCTGCGTAGC | 589 | 516
6 | TCAGGGTCAGCAGGAGGAAACCACGCACTACATGCT | 437 | 451
7 | GGTTTCACTTCCTGCGTTGGGCCTTGTGGCCTCCTT | 783 | 787
8 | TGGGATTCTCACTTCCGATCAGCGGTCCTGAACCCG | 707 | 622
9 | CGAGTCAGGAAATCACAGCTCTGCGGGTGGGCTCCT | 458 | 623
10 | CACTTGTCCTTCCTGGCCTGCGGCCGCCACCACTTC | 443 | 372
11 | AGAATTACCAGGAAGCCGAGCGCTGCGGGCTAGCGG | 518 | 631
12 | TGCACACATGAGGAAGGGGTAAGTGGTTTTCCCTAC | 498 | 468
13 | GCTATCGAGCTTCCTGCAGCGGTGGCCACCCGAGCA | 482 | 418
14 | GAATCACCATTTCCTCACTCCCACACAACCATGTTG | 485 | 417
15 | CTTCCATCCAGGAAGCTTGTGGTGCAACAGCAGTGT | 840 | 1100
16 | TGAAGGGACGGAAGGGACAGAACTTGCGGGAGGCAC | 497 | 416
17 | GTGGGTAGGGAGGAAGCTGTGAAACCACCTCCCCTC | 688 | 882
18 | GCAGGCGTGCGCTTCCGCTCCAACCCGCGCACTTCG | 1110 | 1100
19 | TTTATCCTTATTTCCTGGCTTCGCCCACAAGCACAG | 599 | 625
20 | TGTGAGAAGCCGGATCCTGTGGTGACCCAGTGGCCT | 409 | 479
21 | GAGTGGGGGTGGGGAGGAAGCCACAGGGCCGGGCTG | 624 | 771
22 | CCTCCAGGAAGCGATAAGTGACTGTGGTGGAGAGAG | 663 | 620
23 | GTGGCTTCCTGCCATTGACAATTGCGGGATGGCTTT | 529 | 542
24 | CTCGGCGCGACGGATATTCCCGTGACCGCCGGGTTC | 672 | 920
25 | AGGCGAAGGATGACTTCCTGCGGCACTACACAGTGT | 610 | 656

Row | Sequence | ETS1 binding intensity (ETS1 [1]) | ETS1 binding intensity (ETS1 [2])
26 | CGGGCCCGACGGAAACCATGTTTGTGGCTCGCAGCA | 744 | 699
27 | TGCTGTTTCCTCTGCTGCCGAAGCGGTTTCTTCCAC | 443 | 400
28 | GTGACCCAATACTTCCTGCCACAATACTGAGAACTC | 841 | 702
29 | GAACACGGAAACACTGAGCTTTTACTTTGACCACAC | 572 | 440
30 | CCGAGCCGGCCTCTTCCGCCGCAAGTCCCTCCCCAA | 548 | 428
31 | GTGCGGAAGCGCGCCAAGGCACGTGACCGCTTCTGT | 381 | 475
32 | TCGGAACGGAAGGGAGGCACGAAACCGCGAGTGGAG | 607 | 1840
33 | GACTGCGCCGGACGCGCCAGCCCTGCGGGATGACGT | 650 | 801
34 | CAGTCAGACGGAAGCCCGGCTTCTGTGGTGCCTGCC | 459 | 473
35 | TGGCAGGATGCCGTTAAATATGTAACCACATGTCTC | 500 | 1250
36 | GGAGTGAGGAGGAAGCGGAGGCGAGACCGCGCTCAA | 464 | 399
37 | GGCTTGCCAAGAGGAAATTTGAAGCCACAATAACAT | 808 | 951
38 | CTTTTTGATTTCCTCAAGCATCCCACAAATACACAG | 539 | 659
39 | GAAGTGATGTTAGACGGATGTGGGTGGTGCCTCCGG | 1620 | 2790
40 | GTAGCCGGGTGTTCCGGAGCGCTGCGGGCAAAGCAG | 387 | 539
41 | TGAGGGCATAGGAAGTGATGGCCGCAAGGGGATGCC | 1860 | 2390
42 | TAACCCGGAGCGGAAGGATCCCGCAGCGTGTGCGTA | 681 | 797
43 | TACTTAGAGGAAATGTGGCCTGTGGTCTTGTCTCAC | 617 | 977
44 | CCATTTCCTGATTCTAATGTTCATCAACCACTTTTG | 504 | 397
45 | GGGCAGCATCCTGTGCCTGCTTCTCTTACCCACATC | 494 | 453
46 | CCTCCTGGGAACTTCCTGCGGGGGCCGAAGCTGAAG | 640 | 660
47 | TGAGGAAGTGTAAGTCACAATAAGAAGCCACATATA | 564 | 519
48 | CTAGGGAGAGGATGTGAGTTTGTCTGTGGGGGTGGT | 796 | 828
49 | GACCCATTTCCTGGCTCAGGAGCCCACAGCCCTGGG | 464 | 404
